Test results as given in PubChem BioAssay (NCATS).
Results filed as inconclusive are left out. Where a call stands in place of a potency, no number is given. Unmarked numbers belong to inactive results. Activity calls are given as the source filed them. Calls come from the whole dose curve; as a rule, active = well fitted curve in the direction sought with a large enough effect; inconclusive = small, poorly fitted or top-dose-only effect, or another doubt; inactive = no such curve, though single readings can be large; an effect the other way counts as inactive or inconclusive.

Columns and labels:
[1] = G06 Cancer Cell Toxicity qHTS against the NCATS CANVASS Library (AID 1347368); note: nearly all actives have a fitted effect of over 60% in size; note: potency is the fitted concentration of half-maximal effect
How it was run: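 Dog G06 glioma line, 500 cells/well; cpds pin-transferred, 11-pt; 72 hr, 37C/5% CO2; CellTiterGlo luminescence (ATP) endpoint.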

[2] = qHTS for Antimalaria activity screened against the NCATS CANVASS Library (AID 1347380); note: nearly all actives have a fitted effect of over 40% in size; note: potency is the fitted concentration of half-maximal effect
How it was run: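 Dd2 strain, infected erythrocytes 2.5% Hct final / 0.3% parasitemia. 11-pt qHTS titration, 72 h, 37C, 5% O2, 5% CO2. Lysis buffer + SYBR Green, 18 h, fluorescence 485/535 nm.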

[3] = UWB1.289 Cancer Cell Toxicity qHTS against the NCATS CANVASS Library (AID 1347347); note: nearly all actives have a fitted effect of over 60% in size; note: potency is the fitted concentration of half-maximal effect
How it was run: (§1)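 ATP content after 72 h treatment, detected by CellTiter-Glo luminescence (15min room-temperature development), reflects cell viability. Wells contained 1000 cells and received compounds at 11 concentrations.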

[4] = Panc-1005 Cancer Cell Toxicity qHTS against the NCATS CANVASS Library (AID 1347349); note: nearly all actives have a fitted effect of over 60% in size; note: potency is the fitted concentration of half-maximal effect
How it was run: as §1

[5] = UWB1.289-WTBRCA1 Cancer Cell Toxicity qHTS against the NCATS CANVASS Library (AID 1347354)
How it was run: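 Luminescent ATP read-out (CellTiter-Glo, 15min at room temperature) measures survival after cells face an 11-point compound series for 72 hours at 37 degrees C/5% CO2.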

[6] = tested on: Zika virus NS2B-NS3 protease (linked construct); experiment: Primary screen NINDS Rhodamine qHTS for Zika virus inhibitors (AID 1347160); note: potency is the fitted concentration of half-maximal effect; nearly all actives have a fitted effect of over 55% in size
How it was run: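 Purified linked NS2B-NS3 protease (NS2B hydrophilic domain joined to NS3 protease by flexible linker), 25 nM in 10 mM Tris-HCl pH 8.0, 0.01% Tween 20. Compounds titrated, 15 min preincubation at room temperature; 1.5 microM Rhodamine110 substrate, FITC fluorescence change over 15 min.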

With `CO[C@H]1[C@H](O[C@H]2CC[C@]3(C=O)[C@H]4CC[C@]5(C)[C@@H](C6=CC(=O)OC6)CC[C@]5(O)[C@@H]4CC[C@]3(O)C2)O[C@H](C)[C@H](O)[C@@H]1OC` the Potency [1] was 296 nM (active) and the Potency [2] was “inactive”.

In the case of `C[N+](C)(C)CCc1c[nH]c2ccccc12`, the Potency [3] is reported as “inactive”, the Potency [4] is reported as “inactive” and the Potency [5] is reported as “inactive”. For the same molecule, the Potency [1] was “inactive”.

In the case of `CC(C)CC1C(=O)O[C@H](C(C)C)C(=O)N(C)C(CC(C)C)C(=O)O[C@@H](C(C)C)C(=O)N(C)C(CC(C)C)C(=O)O[C@H](C(C)C)C(=O)N(C)C(CC(C)C)C(=O)O[C@@H](C(C)C)C(=O)N1C` (stereo partly specified), the Potency [6] is reported as 4400 nM (active), the Potency [4] is reported as 6680 nM (active) and the Potency [2] is reported as 747 nM (active).

For `CCCC[C@@H](C)/C=C1/CN2CCC[C@H]2[C@@](C)(O)[C@@H]1O`, the Potency [4] was “inactive”, the Potency [5] was “inactive” and the Potency [1] was “inactive”. For the same molecule, the Potency [2] was “inactive”.

With `C=C[C@]12C=CCN3CC[C@@]4(c5ccccc5NC(=O)[C@@H]4C1)[C@@H]32` the Potency [3] was “inactive”, the Potency [4] was “inactive” and the Potency [5] was “inactive”.

In the case of `CCCC[C@@H]1CC[C@H]2CCCC(CCCO)N12` (stereo partly specified), the Potency [4] is reported as “inactive”, the Potency [5] is reported as “inactive” and the Potency [1] is reported as “inactive”. The Potency [2] was 10.6 nM (active).

With `C/C=C(\C)C(=O)O[C@@H]1[C@@H](O)[C@@H]2O[C@H]3[C@H](O[C@@H](CCCCC)CCCCCCC(=O)CCC(=O)OC[C@@H](O2)[C@H]1OC(=O)/C=C/c1ccccc1)O[C@H](C)[C@H](OC(C)=O)[C@@H]3O` the Potency [3] was 594 nM (active), the Potency [4] was 33.5 nM (active) and the Potency [5] was “inactive”. The Potency [1] was 4.7 nM (active) and the Potency [2] was 37.5 nM (active).

For `C/C=C1/CN2C3CC1C1=CCC(=O)N4c5ccccc5[C@@]3(C[C@@H]2C2=C[C@H]3C5CC6N(CC[C@@]67c6ccccc6N(C2=O)[C@@H]37)C/C5=C/C)[C@H]14` (stereo partly specified), the Potency [6] was 31100 nM (active), the Potency [4] was 14900 nM (active) and the Potency [1] was 20900 nM (active). For the same molecule, the Potency [2] was 1330 nM (active).

For `C[C@]12CCC3[C@@H](CC[C@@H]4C[C@@H](O)CC[C@]34CO)[C@@]1(O)CC[C@@H]2C1=CC(=O)OC1` (stereo partly specified), the Potency [3] was 1180 nM (active), the Potency [1] was 1870 nM (active) and the Potency [2] was “inactive”.

For `CC[C@]12C=CCN3CC[C@]4(C(=C(C(=O)OC)C1)Nc1ccccc14)[C@@H]32`, the Potency [3] was “inactive”, the Potency [4] was “inactive” and the Potency [5] was “inactive”. The Potency [2] was 42 nM (active).

For `CO[C@H]1C[C@H](O[C@H]2[C@@H](O)C[C@H](O[C@H]3CC[C@]4(C=O)[C@H]5CC[C@]6(C)C(C7=CC(=O)OC7)CC[C@]6(O)[C@@H]5CC[C@]4(O)C3)O[C@@H]2C)O[C@H](C)[C@H]1O[C@H]1C[C@@H](OC)[C@@H](O[C@@H]2O[C@H](CO)[C@@H](O)[C@H](O)[C@H]2O)[C@@H](C)O1` (stereo partly specified), the Potency [6] was 44000 nM (active) and the Potency [1] was 264 nM (active).

With `c1ccc2nc3c(cc2c1)[nH]c1ccccc13` the Potency [3] was “inactive”, the Potency [5] was “inactive” and the Potency [2] was “inactive”.
